Hit rate of the full screen: of about 16,000 compounds, about 5,100 (32%) were called active. Not shown: some 25% with an inconclusive outcome. Calls come from the whole dose curve; as a rule, active = well fitted curve in the direction sought with a large enough effect; inconclusive = small, poorly fitted or top-dose-only effect, or effect the other way; inactive = no such curve, though single readings can be large or run the other way. The list shows a part of the results.
target: Cytochrome P450 3A4 (Homo sapiens) (UniProt P08684); assay: Cytochrome panel assay with activity outcomes; conditions: recombinant CYP, pro-luciferin dealkylation, luminescence, p450-cyp3a4; series mostly up to 57.1 µM; activity, negative = inhibition: at the top concentration
Sequence (P08684 whole entry, looked up): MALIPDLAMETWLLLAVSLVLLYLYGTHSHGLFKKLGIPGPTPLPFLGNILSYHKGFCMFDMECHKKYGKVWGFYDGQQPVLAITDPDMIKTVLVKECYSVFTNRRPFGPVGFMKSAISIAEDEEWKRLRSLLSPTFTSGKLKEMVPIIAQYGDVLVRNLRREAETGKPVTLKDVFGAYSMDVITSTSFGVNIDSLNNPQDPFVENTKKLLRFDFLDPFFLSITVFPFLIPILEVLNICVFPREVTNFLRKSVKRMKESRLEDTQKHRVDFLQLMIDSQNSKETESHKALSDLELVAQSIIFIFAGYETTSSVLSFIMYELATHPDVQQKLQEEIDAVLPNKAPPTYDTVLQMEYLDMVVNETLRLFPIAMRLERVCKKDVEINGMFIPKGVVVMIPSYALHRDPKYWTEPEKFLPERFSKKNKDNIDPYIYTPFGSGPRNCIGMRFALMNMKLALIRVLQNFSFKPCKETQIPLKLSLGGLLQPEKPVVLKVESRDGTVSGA
% is set by controls: 0 for no effect and ±100 for the full control effect.

activity, negative = inhibition, inactive:
O=S(=O)(Nc1ccc2oc(-c3ccccc3)nc2c1)c1ccccc1 -16% [at 2.29 µM]
O=C(O)c1ccccc1C(=O)Nc1cc2c(cc1Br)-c1ccccc1C2=O -24.8% [at 11.4 µM]
N#Cc1ccc(OC(=O)c2ccc(N=C(N)N)cc2)cc1 -10.9% [at 11.4 µM]
Cc1c(C=NCCOCc2ccccc2)cnn1C -18.1%
COc1ccc(/C=C/C(=O)c2ccoc2)cc1 -1.98%
O=C(O)c1ccc(NCc2nc3cc4ccccc4cc3[nH]2)cc1 -11.9% [at 11.4 µM]
O=C(O)c1ccccc1-c1ccccc1C(=O)Nc1ccc2c(c1)Cc1cc(F)ccc1-2 -16.4% [at 11.4 µM]
CC(=O)Nc1ccnc(-c2cccnc2)n1 5.09%
Cc1[nH]n(-c2ccc(S(=O)(=O)O)cc2)c(=O)c1N=Nc1ccccc1 1.46% [at 11.4 µM]
CC(C)n1nnnc1SCC(=O)c1ccc2c(c1)OCCO2 -28.3%
O=C(O)C1CCCCC1C(=O)Nc1ccccc1Cl (configuration not stated) 2.92%
O=C(Nc1ccccc1)c1cc(-n2cnnc2)ccc1Cl 14.9%
CN1CC[C@@]2(CCCN(C(=O)c3cccc(F)c3)C2)C1 -27.3%
OC[C@@H](O)CNc1ncnc2ccccc12 3.9% [at 11.4 µM]
COc1cccc(NC(=S)NN2CCN(C)CC2)c1 -3.66%
Cn1c(-c2sccc2OCc2ccccc2)n[nH]c1=S 19.7%
Cc1cc2ccc(OC(=O)c3ccc(N=C(N)N)cc3)cc2oc1=O -27.2% [at 11.4 µM]
COc1ccc(NC(=O)N2CC[C@@]3(CCCNC3)C2)cc1 -19.2%
O=C(Nc1cccc(F)c1)N1CC2(CCN(S(=O)(=O)c3ccccc3)CC2)C1 -16.5%
CCCCN1C(=O)CC(Sc2ccccc2C(=O)O)C1=O (configuration not stated) -6.33%
O=C(N/N=C/c1ccc2cccc(OCc3ccccc3)c2n1)c1ccc(Br)cc1 -19% [at 2.29 µM]
COC(=O)[C@H]1C[C@@H]1[C@H](NC(C)=O)c1ccccc1 -23.7%
O=C(O)/C=C\[C@H](O)c1ccc(Cl)cc1 2.09%
O=[N+]([O-])/C=C\c1cc2ccccc2[nH]1 -22.3% [at 11.4 µM]
O=C(O)C1(Nc2ccc(Cl)cc2)CCCC1 -9.17% [at 11.4 µM]
COC(=O)c1cn(NC(=O)c2ccc(F)cc2)c(=O)c2ccccc12 -2.1% [at 2.29 µM]
CCC(CC)C(=O)Nc1cccc(C(=O)Nc2ccc(OC)cc2[N+](=O)[O-])c1 -28%
CN(C)C(=O)c1ccc(-c2cc(N(C)Cc3ccco3)ncn2)cc1 25.6%
CCc1ccc2c(c1)c(N=NC1=NC(=O)CS1)c(O)n2CC -22.3%
CC1(C)OC(=O)N(Cc2ccco2)C1(C)O (configuration not stated) -11.6%
COc1ccc2nc(N3C(=O)CC(Cc4ccc(Cl)cc4)C3=O)sc2c1 (configuration not stated) 20.7%
Cc1occc1C(=O)NNC(=O)c1ccc(F)cc1 18.8%
COc1ccccc1NC(=O)CN1CCC(C(=O)c2ccc(F)cc2)CC1 -1.8% [at 2.29 µM]
O=C(OCCCN1CCCCC1)c1ccc(O)cc1 -18%
CCCCn1nnnc1SCC(=O)N1CCCC1 -11.6%
Cn1cc(C(=O)OCC2CCN(CCNS(C)(=O)=O)CC2)c2ccccc21 -3.41%
COc1ccc(NC(=O)N2CCC3(CC2)CCN(C(=O)c2ccco2)CC3)cc1 20.5%
COc1ccc(NC(=O)c2ccc(-c3ccc(-c4noc(C)n4)cc3C)cc2)cc1N1CCN(C)CC1 -16.4%
CC(=O)N1CCC2(CCCN(c3ccccn3)C2)CC1 -26.5%
COc1ccc(Sc2nc3ccccc3n3c(C(F)(F)F)nnc23)cc1 -0.72% [at 11.4 µM]
CO[C@@H](NC(N)=O)C(=O)O -10.7% [at 11.4 µM]
Cc1ccc(-n2cc(C(=O)c3ccc4ccccc4c3O)cn2)cc1 -15.6%
Cc1cccc(OCC(=O)N2CCC(N3CCCCCC3)CC2)c1 -29.2%
O=C(O)CSc1cc(-c2ccccc2)nc2ccccc12 -1.98% [at 11.4 µM]
Nc1nc(Cl)cc(N2CCOCC2)n1 -4.16%
Cc1nc(S(=O)(=O)N2CCOCC2)c(C#N)c(C)c1Cl -9.65%
COc1ccc(N(CC(=O)O)N=O)cc1 -6.51% [at 11.4 µM]
COCCCNCCCCOc1c(Cl)cc(C)cc1Br -14.4% [at 2.29 µM]
CCN(CC)C(=O)C1CC(=O)N(c2ccc(OC)cc2)C1c1ccc(OC)cc1 (configuration not stated) -28.4% [at 2.29 µM]
Cn1c(C(N)=O)cnc1Sc1ncc(C(F)(F)F)cc1Cl -8.93%
Cc1noc(C)c1COc1ccc(C(=O)NCC2CCCO2)cc1 (configuration not stated) -6.7%
Cc1ccc(NC(=O)/C(=C\c2cccnc2)NC(=O)c2ccco2)cc1 15.8%
CCC(Sc1ncccc1C(=O)O)C(=O)N1CCOCC1 (configuration not stated) 3.75%
COc1ccc(-c2cc(C(F)(F)F)nc(N3CCN(C)CC3)n2)cc1OC -6.34%
O=c1[nH][nH]c(C(F)(F)F)c1C=Nc1ccccc1Cl -10.9%
Cc1ccc(C(C2C(=O)CC(C)(C)CC2=O)C2C(=O)CC(C)(C)CC2=O)s1 -24%

AC50, active:
CNc1ncncc1-c1ccccc1C 0.631 µM
COc1ccc(Oc2ncc3nc(-c4cccc(C#N)c4)c(=O)n(Cc4cccc(OC)c4)c3n2)cc1 2 µM
COc1ccc(C(=O)N/N=C2/C(=O)c3c(C)cc(C)cc3CC2(C)C)cc1 3.16 µM
COC(=O)[C@@]1(Cc2ccccc2)[C@H]2c3cc(C(=O)N4CCCC4)n(Cc4ccc(C)o4)c3C[C@H]2CN1C(=O)c1ccccc1 2 µM
Cc1ccccc1-c1cncnc1NCCN1CCOCC1 1.58 µM
COc1ccccc1CNc1ncnc2ccc(-c3c(C)noc3C)cc12 12.6 µM
N#Cc1cccc(NC(=O)N2CC[C@@]3(CCCN(C(=O)c4ccncc4)C3)C2)c1 15.8 µM
O=S(=O)(c1ccccc1)N1CCC2(CCCN(c3cccc(-c4ccccc4)c3)C2)CC1 3.98 µM
CCCCC#Cc1ccccc1CC(=O)Nc1ccccc1 1 µM
O=C(COC(=O)c1ccccc1Nc1cccc(C(F)(F)F)c1)NCc1ccco1 22.4 µM
COc1cccc(-c2cc(NCCc3c[nH]c4ccc(OC)cc34)ncn2)c1 7.94 µM
Cc1cc(C)c2[nH]c(=O)c(CN(Cc3ccco3)C(=O)c3cccs3)cc2c1 2.82 µM
Cc1nc(NC(=O)c2ccccc2)sc1-c1csc(Nc2cccc(Cl)c2)n1 10 µM
COc1cc(OC)c(C2C(C(=O)Nc3ccc(C)cc3C)=C(C)Nc3ncnn32)cc1OC (configuration not stated) 8.91 µM
c1coc(CN2CCN(C(c3cccs3)c3nnnn3C3CCCC3)CC2)c1 (configuration not stated) 14.1 µM
OC(c1ccccc1)(c1ccc(F)cc1)C(c1ccccc1)N1CCOCC1 (configuration not stated) 3.98 µM
Cc1ccc2nc(C3CCCN(C(=S)Nc4ccccc4C)C3)[nH]c2c1 (configuration not stated) 6.31 µM
COc1ccc(/C=N/Nc2snc(SC)c2C#N)cc1OC 8.91 µM
CC1(C)C(=O)C(c2ccccc2)=C2CN3C(=O)N(CCc4ccccc4)C(=O)C3(Cc3ccc(F)cc3)C=C21 (configuration not stated) 3.16 µM
CC(C)(C)c1cc(/C=C(\C#N)C(N)=S)cc(C(C)(C)C)c1O 3.98 µM
O=C(c1ccncc1)N1CCC2(CCCN(Cc3ccncc3)C2)CC1 5.01 µM
CN1CCN(c2ncnc3ccc(-c4cccnc4)cc23)CC1 15.8 µM
Cc1ccc(C(=O)N/C(=C\c2ccc([N+](=O)[O-])cc2)C(=O)NCCc2ccccc2)cc1 0.282 µM
O=C1CCCC2=C1C(c1ccc(OS(=O)(=O)c3ccc(Cl)cc3)cc1)C1=C(CCCC1=O)O2 2.24 µM
COC(=O)C1=C(N)Oc2cc(C)n(CC3CCCO3)c(=O)c2C1c1ccccc1OC (configuration not stated) 6.31 µM
COc1ccccc1-c1ccc2ncnc(NCc3ccccc3)c2c1 12.6 µM
COc1ccc(Oc2ncc3nc(C)c(=O)n(-c4ccccc4)c3n2)cc1 5.01 µM
Cc1ccccc1-c1cncnc1Nc1ccc(F)cc1 0.2 µM
S=C(NCc1ccccn1)Nc1cccc(Cl)c1 10 µM
CCN1C(=O)C(CC(=O)Nc2ccc(Br)cc2)N(CCCc2ccccc2)C1=S (configuration not stated) 2.51 µM
CCC1(C)Cc2c(sc3nnn(CC(=O)Nc4ccc(C)cc4)c(=O)c23)CO1 (configuration not stated) 14.1 µM
Cc1ccc(C(=O)NNC(=O)CSc2nnc(-c3ccncc3)n2-c2ccc(C)cc2)cc1 3.16 µM
COc1ccc(CCNC(=O)c2ccccc2NC(=O)c2ccco2)cc1OC 7.08 µM
Cc1cc(N)n2ncc(-c3ccc(Cl)cc3)c2n1 15.8 µM
Cc1n[nH]c(=S)n1/N=C/c1ccccc1OCc1ccc(Cl)cc1 1.26 µM
COc1cc(O)oc1C=Nc1ccc(C(F)(F)F)cc1 8.91 µM
FC(F)(F)c1ccccc1-c1cncnc1NCc1cccs1 0.251 µM
Cc1sc2ncn(CC(=O)NCCCC(=O)N3CCN(c4ncccn4)CC3)c(=O)c2c1C 14.1 µM
COc1cc(CNCCc2c[nH]c3ccccc23)ccc1OCc1ccccc1F 7.08 µM
COc1ccc(/C=N/NC(=O)CCCC(=O)NC2CCCCC2)cc1 12.6 µM
COc1ccccc1CNc1ncnc2ccc(-c3ccoc3)cc12 15.8 µM
COc1ccc(CN2CN(c3ccc(Cl)cc3)C(=O)N(n3cnnc3)C2)cc1 14.1 µM
COCCCNC(=O)c1c(N)n(/N=C/c2ccccn2)c2nc3ccccc3nc12 4.47 µM
O=[N+]([O-])c1ccc(/C=N/n2c(COc3ccccc3)n[nH]c2=S)cc1 15.8 µM
CCC(=O)NC(=S)Nc1ccc(NC(=O)COc2ccc(Cl)cc2Cl)cc1 12.6 µM

AC50, inactive:
COCC(=O)N1CCC2(CCCN(Cc3ccccc3)C2)CC1

— PubChem BioAssay AID1851 (National Center for Advancing Translational Sciences (NCATS), 2009)
